The source of these data is PubChem BioAssay AID651678 (Sanford-Burnham Center for Chemical Genomics, 2012).

Structures are written as SMILES. Some of the results follow. A number with no mark means an inactive call. The source made the active and inactive calls. Rule as the data show it: active = inhibition mostly above about 35% (no sharp cut-off); inactive = mostly below about 32%.

For the experiment, the target named is Sentrin-specific protease 1 (Homo sapiens) (UniProt Q9P0U3). Description: retest of SENP1 SUMO protease blockers – biochemical, FRET endpoint, single concentration, confirmation (AID 651678).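 Also: 0% = enzyme with DMSO and 100% = no enzyme control.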 Conditions: recombinant SENP1, CyPet-SUMO1-YPet FRET cleavage; at 10 µM; stronger effect = higher value.
Sequence of Sentrin-specific protease 1 (Homo sapiens) (Q9P0U3 419-644 limits assumed): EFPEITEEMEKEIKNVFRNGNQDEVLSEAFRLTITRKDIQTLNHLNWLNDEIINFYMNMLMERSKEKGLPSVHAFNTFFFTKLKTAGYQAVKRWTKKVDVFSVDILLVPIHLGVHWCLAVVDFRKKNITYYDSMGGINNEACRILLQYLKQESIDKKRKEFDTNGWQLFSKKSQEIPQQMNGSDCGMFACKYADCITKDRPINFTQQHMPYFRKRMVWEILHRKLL
Regarding `Cc1ccc(C(=O)N/N=C\c2cc(Br)c(Br)o2)cn1`, the inhibition is 11.3%.

As for `Cn1c(-c2sc3cc(C(F)(F)F)cnc3c2-c2ccccc2)n[nH]c1=S`, the inhibition was -1.85%.

On to `CC(=O)c1cccc(-c2cnc3c(NC=O)cc(-c4ccc(N(C)C)cc4)cn23)c1`, for which the inhibition is 57.9% (active).

`COc1ccc(N2C(=O)C3C(C2=O)C(C(=O)c2ccccc2)N2CCCC32)cc1` (stereo unspecified): the inhibition is 36.9% (active).

With `O=C1CC[C@@H]2CC3(C[C@@H]4CCN1[C@H]24)Nc1cc([N+](=O)[O-])ccc1NC3=NC1CCCCC1` (stereo partly specified), the inhibition is 21.6%.

On to `Fc1cccc(Cc2c(-c3cccc(Cl)c3)nc3ccc(Br)cn23)c1`, for which the inhibition is 4.53%.

Consider `Cc1ccc2c(c1)nnc1nnc(SCC(=O)O)n12`, for which the inhibition is 71.8% (active).

As to `O=[N+]([O-])c1ccc(N=NNc2ccc([N+](=O)[O-])cc2)cc1`, the inhibition is 20.1%.

With `Cc1cc(C(=O)N/N=C/c2ccc(N3CCOCC3)cc2)c(C)o1`, the inhibition is 29.1%.

In the case of `O=C(NC(=O)c1ccccc1)Nc1ccccc1O`, the inhibition was 0.15%.

Turning to `O=C1C=C(c2cccc(Cl)c2O)C[C@@H](c2ccc(F)cc2)C1`, the inhibition was 94.1% (active).

`c1coc(-c2nc3nc4ccccc4n3nc2-c2ccco2)c1`: the inhibition is 19.4%.

`COc1cc(/C=C2\CCCc3c2nc2ccccc2c3C(=O)O)cc(Cl)c1O`: the inhibition is 97.5% (active).

For `O=C1/C(=C/c2coc3ccc(O)cc3c2=O)SC(=S)N1c1ccccc1`, the inhibition is 3.85%.

As to `CCOC(=O)C1CCN(c2ncnc3c2c(-c2ccccc2)cn3-c2ccc(C)cc2)CC1`, the inhibition is 6.42%.

`CCCCCn1nnnc1-c1nc2cc3ccccc3cc2[nH]c1=O`: the inhibition was 84.5% (active).

Turning to `COc1ccc(OC)c(C2C3=C(N=c4s/c(=C\c5cccc(O)c5)c(=O)n42)c2ccccc2CC3)c1` (stereo unspecified), the inhibition was 35.7%.

As to `CCN(CC)S(=O)(=O)c1cc([N+](=O)[O-])ccc1N=Nc1c(O)n(C)c2ccccc12`, the inhibition was 10.5%.

With `N/C(=N\OC(=O)N1c2ccccc2Sc2ccccc21)c1ccc(Br)cc1`, the inhibition was -2.12%.

Take `Cc1cccc(C)c1Nc1c(-c2ccccc2O)nc2ncccn12`: the inhibition was 16.2%.

Regarding `O=C(CCN1C(=O)/C(=C/c2cccs2)SC1=S)NNC(=O)c1cccc(O)c1`, the inhibition was 66.9% (active).

The term inhibition denotes the change of the read-out against control, counted positive when it falls.
